Data taken from PubChem BioAssay (NCI).
The panel holds about 79,000 compounds, 15% with a hit somewhere; the sample as a whole holds those more often. Values without a mark were called inactive. Calls of active or inactive are those of the source. Rule as the data show it: active = growth inhibition above about 70%; inactive = the rest.

How the values were obtained:
[1] = NCI Yeast Anticancer Drug Screen. Data for the rad52 strain (AID 147);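 also: 0% = growth of vehicle-treated control cultures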; conditions: S. cerevisiae rad52 mutant growth inhibition, stronger effect = higher value
How it was run: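 Measured: yeast growth inhibition. System: strain with a defined DNA damage repair alteration. Reference: vehicle-treated control cultures.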

[2] = NCI Yeast Anticancer Drug Screen. Data for the wt1 strain (AID 149);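 also: 0% = growth of vehicle-treated wt1 cultures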; conditions: S. cerevisiae wt1 strain (SPY 50644) growth inhibition, stronger effect = higher value
How it was run: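 Yeast wt1 strain exposed to compounds; growth inhibition measured relative to vehicle-treated controls.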

[3] = NCI Yeast Anticancer Drug Screen. Data for the rad50EPP+ strain (AID 151);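 also: 0% = growth of vehicle-treated control cultures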; conditions: S. cerevisiae rad50 mutant strain, stronger effect = higher value
How it was run: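 One strain with a rad50 alteration (rad50EPP+) was compound-treated, its growth then compared to that of vehicle controls.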

[4] = NCI Yeast Anticancer Drug Screen. Data for the mgt1 strain (AID 153); conditions: S. cerevisiae mgt1 mutant growth inhibition, stronger effect = higher value
How it was run: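 After exposure of the mgt1 yeast mutant to compound, growth was measured and reported as inhibition compared with vehicle controls.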

[5] = NCI Yeast Anticancer Drug Screen. Data for the rad50 strain (AID 155);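 also: 0% = growth of vehicle-only cultures of the same strain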; conditions: S. cerevisiae rad50 strain growth inhibition, stronger effect = higher value
How it was run: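 Yeast carrying a defined DNA repair defect were exposed to test compounds, and growth was compared with vehicle-treated controls to give percent inhibition.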

[6] = NCI Yeast Anticancer Drug Screen. Data for the mec2-1 strain (AID 157); conditions: S. cerevisiae mec2-1 strain, stronger effect = higher value
How it was run: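 Test agents were screened against the mec2-1 yeast strain, with defined DNA repair or cell cycle alteration. Growth was scored as inhibition against vehicle-only controls.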

[7] = NCI Yeast Anticancer Drug Screen. Data for the sgs1 mgt1 strain (AID 161);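 also: 0% = growth of cultures given vehicle only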; conditions: S. cerevisiae sgs1 mgt1 strain, stronger effect = higher value
How it was run: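 Inhibition of yeast growth, normalised to vehicle-treated controls, is reported for a strain bearing genetic alterations in DNA damage repair.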

[8] = NCI Yeast Anticancer Drug Screen. Data for the CLN2oe strain (AID 163);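 also: 0% = growth of vehicle-only control cultures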; conditions: S. cerevisiae CLN2oe strain, stronger effect = higher value
How it was run: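 Here, growth inhibition in a cell-cycle-altered yeast strain after compound exposure was quantified against vehicle control growth.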

[9] = NCI Yeast Anticancer Drug Screen. Data for the cln2 rad14 strain (AID 165);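 also: 0% = growth equal to vehicle treated cultures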; conditions: S. cerevisiae cln2 rad14 strain, stronger effect = higher value
How it was run: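 Growth of compound-exposed yeast (cln2 rad14 genotype) measured and expressed as inhibition relative to vehicle.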

[10] = NCI Yeast Anticancer Drug Screen. Data for the bub3 strain (AID 167); conditions: S. cerevisiae bub3 mutant strain, stronger effect = higher value
How it was run: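 Compounds were applied to a genetically altered yeast strain carrying a cell-cycle control defect. Growth inhibition was scored against vehicle-treated controls.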

[11] = NCI Yeast Anticancer Drug Screen. Data for the mlh1 strain (AID 171);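 also: 0% = growth of vehicle-treated control cultures of the same strain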; conditions: S. cerevisiae mlh1 strain growth inhibition, stronger effect = higher value
How it was run: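 Here the genetically defined yeast mutant is grown with each compound, and the extent to which its growth falls below that of vehicle-exposed cells is reported.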

[12] = NCI Yeast Anticancer Drug Screen. Data for the sgs1 strain (AID 173);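 also: 0% = growth of vehicle-only control cultures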; conditions: S. cerevisiae sgs1 mutant, stronger effect = higher value
How it was run: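 Relative growth inhibition, referenced to vehicle, was determined in a yeast strain with a defined alteration affecting DNA damage repair or cell cycle control after compound exposure.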

[13] = NCI Yeast Anticancer Drug Screen. Data for the mlh1 rad18 strain (AID 175); conditions: S. cerevisiae mlh1 rad18 strain growth inhibition, stronger effect = higher value
How it was run: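 In this whole-cell yeast screen, a strain with altered DNA damage repair is challenged with compound, and its growth is measured against matched vehicle-treated controls.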

[14] = NCI Yeast Anticancer Drug Screen. Data for the rad14 strain (AID 159);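 also: 0% = growth of vehicle-treated control cultures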; conditions: S. cerevisiae rad14 strain growth inhibition, stronger effect = higher value
How it was run: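 Yeast cells carrying a defined DNA-repair defect were exposed to compounds, and growth inhibition was calculated relative to vehicle-treated control cultures.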

[15] = NCI Yeast Anticancer Drug Screen. Data for the wt2 strain (AID 169);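 also: 0% = growth of vehicle-treated yeast cultures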; conditions: S. cerevisiae wt2 strain growth inhibition, stronger effect = higher value
How it was run: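 Genetically defined yeast strains from a DNA-repair/cell-cycle panel were used. Compound-exposed yeast growth was measured, and the inhibition was calculated relative to vehicle treatment.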

[16] = NCI Yeast Anticancer Drug Screen. Data for the rad18 strain (AID 177); conditions: S. cerevisiae rad18 mutant growth inhibition, stronger effect = higher value
How it was run: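 Screen uses a yeast strain with a defined lesion in DNA damage repair; compound effect is read as loss of growth compared to untreated vehicle cultures.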

[17] = at 5.0 µM (retest, dose inferred, filed as 0.5)
[18] = at 50.0 µM (retest, dose inferred, filed as 5.0)

CC(C)(C)c1cc([N+](=O)[O-])cc([N+](=O)[O-])c1O
growth inhibition ([1]; at 1.2 µM): -11%
growth inhibition ([1]; at 3.7 µM): -17%
growth inhibition ([1]; at 11.0 µM): -1%
growth inhibition ([1]; at 33.0 µM): 17%
growth inhibition ([1]; at 100.0 µM): 33%
growth inhibition ([2]; at 1.2 µM): -16%
growth inhibition ([2]; at 3.7 µM): -23%
growth inhibition ([2]; at 11.0 µM): -7%
growth inhibition ([2]; at 33.0 µM): 12%
growth inhibition ([2]; at 100.0 µM): 38%
growth inhibition ([3]; at 1.2 µM): -54%
growth inhibition ([3]; at 3.7 µM): -54%
growth inhibition ([3]; at 11.0 µM): -44%
growth inhibition ([3]; at 33.0 µM): -25%
growth inhibition ([3]; at 100.0 µM): -13%
growth inhibition ([4]; at 1.2 µM): -52%
growth inhibition ([4]; at 3.7 µM): -34%
growth inhibition ([4]; at 11.0 µM): 21%
growth inhibition ([4]; at 33.0 µM): -11%
growth inhibition ([4]; at 100.0 µM): 43%
growth inhibition ([5]; at 1.2 µM): -24%
growth inhibition ([5]; at 3.7 µM): -26%
growth inhibition [5, 17]: 46%
growth inhibition ([5]; at 11.0 µM): -5%
growth inhibition ([5]; at 33.0 µM): 1%
growth inhibition [5, 18]: 100% (active)
growth inhibition ([5]; at 50.0 µM): 78.8% (active)
growth inhibition ([5]; at 100.0 µM): 22%
growth inhibition ([6]; at 1.2 µM): -61%
growth inhibition ([6]; at 3.7 µM): -47%
growth inhibition [6, 17]: 66%
growth inhibition ([6]; at 11.0 µM): -25%
growth inhibition ([6]; at 33.0 µM): -8%
growth inhibition [6, 18]: 99% (active)
growth inhibition ([6]; at 50.0 µM): 72.2% (active)
growth inhibition ([6]; at 100.0 µM): 7%
growth inhibition [7, 17]: 0%
growth inhibition [7, 18]: 38%
growth inhibition ([7]; at 50.0 µM): 84.3% (active)
growth inhibition ([8]; at 1.2 µM): 9%
growth inhibition ([8]; at 3.7 µM): 1%
growth inhibition ([8]; at 11.0 µM): 12%
growth inhibition ([8]; at 33.0 µM): 25%
growth inhibition ([8]; at 100.0 µM): 28%
growth inhibition [9, 17]: 46%
growth inhibition [9, 18]: 21%
growth inhibition ([9]; at 50.0 µM): 73.4% (active)
growth inhibition ([10]; at 1.2 µM): -17%
growth inhibition ([10]; at 3.7 µM): -15%
growth inhibition [10, 17]: -13%
growth inhibition ([10]; at 11.0 µM): -2%
growth inhibition ([10]; at 33.0 µM): 9%
growth inhibition [10, 18]: 39%
growth inhibition ([10]; at 50.0 µM): 68.6%
growth inhibition ([10]; at 100.0 µM): 21%
growth inhibition ([11]; at 1.2 µM): -38%
growth inhibition ([11]; at 3.7 µM): -33%
growth inhibition ([11]; at 11.0 µM): -4%
growth inhibition ([11]; at 33.0 µM): 10%
growth inhibition ([11]; at 100.0 µM): 42%
growth inhibition ([12]; at 1.2 µM): -20%
growth inhibition ([12]; at 3.7 µM): -8%
growth inhibition ([12]; at 11.0 µM): 15%
growth inhibition ([12]; at 33.0 µM): 40%
growth inhibition ([12]; at 100.0 µM): 46%
growth inhibition [13, 17]: 50%
growth inhibition [13, 18]: 100% (active)
growth inhibition ([13]; at 50.0 µM): 67.7%

O=[N+]([O-])c1cc([As](Br)c2ccc(O)c([N+](=O)[O-])c2)ccc1O
growth inhibition ([1]; at 1.2 µM): 15%
growth inhibition ([1]; at 3.7 µM): 57%
growth inhibition ([1]; at 11.0 µM): 99% (active)
growth inhibition ([1]; at 33.0 µM): 99% (active)
growth inhibition ([1]; at 100.0 µM): 98% (active)
growth inhibition ([2]; at 1.2 µM): 10%
growth inhibition ([2]; at 3.7 µM): 70% (active)
growth inhibition ([2]; at 11.0 µM): 99% (active)
growth inhibition ([2]; at 33.0 µM): 98% (active)
growth inhibition ([2]; at 100.0 µM): 98% (active)
growth inhibition ([3]; at 1.2 µM): 0%
growth inhibition ([3]; at 3.7 µM): 3%
growth inhibition ([3]; at 11.0 µM): 26%
growth inhibition ([3]; at 33.0 µM): 74% (active)
growth inhibition ([3]; at 100.0 µM): 99% (active)
growth inhibition ([5]; at 1.2 µM): 28%
growth inhibition ([5]; at 3.7 µM): 89% (active)
growth inhibition [5, 17]: 99% (active)
growth inhibition ([5]; at 11.0 µM): 99% (active)
growth inhibition ([5]; at 33.0 µM): 99% (active)
growth inhibition [5, 18]: 99% (active)
growth inhibition ([5]; at 50.0 µM): 99.5% (active)
growth inhibition ([5]; at 100.0 µM): 98% (active)
growth inhibition ([6]; at 1.2 µM): 60%
growth inhibition ([6]; at 3.7 µM): 93% (active)
growth inhibition [6, 17]: 99% (active)
growth inhibition ([6]; at 11.0 µM): 99% (active)
growth inhibition ([6]; at 33.0 µM): 100% (active)
growth inhibition [6, 18]: 99% (active)
growth inhibition ([6]; at 50.0 µM): 99.8% (active)
growth inhibition ([6]; at 100.0 µM): 100% (active)
growth inhibition ([14]; at 1.2 µM): 31%
growth inhibition ([14]; at 3.7 µM): 69%
growth inhibition ([14]; at 11.0 µM): 100% (active)
growth inhibition ([14]; at 33.0 µM): 100% (active)
growth inhibition ([14]; at 100.0 µM): 99% (active)
growth inhibition [7, 17]: 99% (active)
growth inhibition [7, 18]: 99% (active)
growth inhibition ([7]; at 50.0 µM): 99.5% (active)
growth inhibition ([8]; at 1.2 µM): 16%
growth inhibition ([8]; at 3.7 µM): 22%
growth inhibition ([8]; at 11.0 µM): 93% (active)
growth inhibition ([8]; at 33.0 µM): 98% (active)
growth inhibition ([8]; at 100.0 µM): 98% (active)
growth inhibition [9, 17]: 98% (active)
growth inhibition [9, 18]: 99% (active)
growth inhibition ([9]; at 50.0 µM): 99.5% (active)
growth inhibition ([10]; at 1.2 µM): 97% (active)
growth inhibition ([10]; at 3.7 µM): 98% (active)
growth inhibition [10, 17]: 93% (active)
growth inhibition ([10]; at 11.0 µM): 97% (active)
growth inhibition ([10]; at 33.0 µM): 98% (active)
growth inhibition [10, 18]: 99% (active)
growth inhibition ([10]; at 50.0 µM): 99.5% (active)
growth inhibition ([10]; at 100.0 µM): 99% (active)
growth inhibition ([15]; at 1.2 µM): 12%
growth inhibition ([15]; at 3.7 µM): 94% (active)
growth inhibition ([15]; at 11.0 µM): 99% (active)
growth inhibition ([15]; at 33.0 µM): 99% (active)
growth inhibition ([15]; at 100.0 µM): 99% (active)
growth inhibition ([11]; at 1.2 µM): 31%
growth inhibition ([11]; at 3.7 µM): 75% (active)
growth inhibition ([11]; at 11.0 µM): 99% (active)
growth inhibition ([11]; at 33.0 µM): 100% (active)
growth inhibition ([11]; at 100.0 µM): 100% (active)
growth inhibition ([12]; at 1.2 µM): 33%
growth inhibition ([12]; at 3.7 µM): 90% (active)
growth inhibition ([12]; at 11.0 µM): 99% (active)
growth inhibition ([12]; at 33.0 µM): 99% (active)
growth inhibition ([12]; at 100.0 µM): 99% (active)
growth inhibition [13, 17]: 99% (active)
growth inhibition [13, 18]: 99% (active)
growth inhibition ([13]; at 50.0 µM): 99.8% (active)
growth inhibition ([16]; at 1.2 µM): 26%
growth inhibition ([16]; at 3.7 µM): 85% (active)
growth inhibition ([16]; at 11.0 µM): 99% (active)
growth inhibition ([16]; at 33.0 µM): 99% (active)
growth inhibition ([16]; at 100.0 µM): 98% (active)
